Laboratory results reported in PubChem BioAssay AID1159580 (chemical genetic matrix, 2015).
Among all 5,500 compounds or so, about 2,000 (36%) were called active. Roughly 18% stayed inconclusive and do not appear here. No stated cut-off is given here; in the data, active means normalized growth mostly below about 0.91 (no sharp cut-off); inconclusive means no clear call, values can overlap the other calls; inactive means mostly above about 0.92. The list shows a part of the results.

Experiment: chemical genetic growth profiling, strain panel (AID 1159580);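 further: tested at 20 µM; growth read once vehicle control cultures reached saturation at 30 °C; 1 = growth at the plate median or of vehicle wells; lower values mean less growth of the strain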
Conditions: growth OD

Measured: normalized growth

C1N2CN3CN1CN(C2)C3
inactive: S. cerevisiae deletion strains, locus YJR075W, strain HOC1, active compounds read low 0.986 | S. cerevisiae deletion strains, locus YKL068W, active compounds read low 0.976 | S. cerevisiae deletion strains, locus YKL085W, strain MDH1 (second series), active compounds read low 0.987 | S. cerevisiae deletion strains, locus YKL085W, strain MDH1, active compounds read low 0.987 | S. cerevisiae deletion strains, locus YKL160W, strain elf1, active compounds read low 0.973 | S. cerevisiae deletion strains, locus YKL190W, strain CNB1, active compounds read low 0.98 | S. cerevisiae deletion strains, locus YKR001C, strain vps1, active compounds read low 0.965 | S. cerevisiae deletion strains, locus YKR026C, strain gcn3, active compounds read low 0.997 | S. cerevisiae deletion strains, locus YKR091W, strain srl3, active compounds read low 0.985 | S. cerevisiae deletion strains, locus YLL001W, strain dnm1, active compounds read low 0.93 | S. cerevisiae deletion strains, locus YLL026W, active compounds read low 0.993 | S. cerevisiae deletion strains, locus YLL041C, strain sdh2, active compounds read low 0.983 | S. cerevisiae deletion strains, locus YLR027C, strain aat2, active compounds read low 0.996 | S. cerevisiae deletion strains, locus YLR039C, strain RIC1, active compounds read low 0.899 | S. cerevisiae deletion strains, locus YLR058C, strain SHM2, active compounds read low 0.976 | S. cerevisiae deletion strains, locus YLR102C, strain apc9, active compounds read low 0.968 | S. cerevisiae deletion strains, locus YLR113W, strain HOG1, active compounds read low 0.906 | S. cerevisiae deletion strains, locus YLR221C, strain rsa3, active compounds read low 0.965 | S. cerevisiae deletion strains, locus YLR258W, strain gsy2, active compounds read low 0.994 | S. cerevisiae deletion strains, locus YLR262C, strain YPT6 (second series), active compounds read low 0.959 | S. cerevisiae deletion strains, locus YLR262C, strain YPT6, active compounds read low 0.889 | S. cerevisiae deletion strains, locus YLR268W, strain sec22, active compounds read low 0.957 | S. cerevisiae deletion strains, locus YLR320W, strain mms22, active compounds read low 0.961 | S. cerevisiae deletion strains, locus YLR330W, strain CHS5, active compounds read low 0.985 | S. cerevisiae deletion strains, locus YLR342W, strain FKS1 (second series), active compounds read low 0.991 | S. cerevisiae deletion strains, locus YLR342W, strain FKS1, active compounds read low 0.982 | S. cerevisiae deletion strains, locus YLR357W, strain rsc2, active compounds read low 0.971 | S. cerevisiae deletion strains, locus YLR370C, strain arc18, active compounds read low 0.988 | S. cerevisiae deletion strains, locus YLR371W, strain rom2, active compounds read low 0.98 | S. cerevisiae deletion strains, locus YLR384C, strain iki3, active compounds read low 0.989 | S. cerevisiae deletion strains, locus YLR418C, strain cdc73, active compounds read low 0.934 | S. cerevisiae deletion strains, locus YML016C, strain PPZ1, active compounds read low 0.983 | S. cerevisiae deletion strains, locus YML032C, strain rad52, active compounds read low 0.932 | S. cerevisiae deletion strains, locus YML120C, strain ndi1, active compounds read low 0.967 | S. cerevisiae deletion strains, locus YML124C, strain tub3, active compounds read low 0.982 | S. cerevisiae deletion strains, locus YMR058W, strain fet3, active compounds read low 0.998 | S. cerevisiae deletion strains, locus YMR078C, strain ctf18, active compounds read low 0.947 | S. cerevisiae deletion strains, locus YMR125W, strain sto1, active compounds read low 0.975 | S. cerevisiae deletion strains, locus YMR129W, active compounds read low 0.992 | S. cerevisiae deletion strains, locus YMR205C, strain PFK2, active compounds read low 0.959 | S. cerevisiae deletion strains, locus YMR223W, strain ubp8, active compounds read low 0.966 | S. cerevisiae deletion strains, locus YMR231W, strain pep5, active compounds read low 0.992 | S. cerevisiae deletion strains, locus YMR263W, strain SAP30, active compounds read low 0.97 | S. cerevisiae deletion strains, locus YMR307W, strain GAS1, active compounds read low 0.994 | S. cerevisiae deletion strains, locus YNL067W, strain RPL9B, active compounds read low 0.966 | S. cerevisiae deletion strains, locus YNL071W, strain lat1, active compounds read low 0.973 | S. cerevisiae deletion strains, locus YNL128W, strain TEP1, active compounds read low 0.981 | S. cerevisiae deletion strains, locus YNL153C, strain GIM3, active compounds read low 0.968 | S. cerevisiae deletion strains, locus YNL183C, strain NPR1, active compounds read low 0.972 | S. cerevisiae deletion strains, locus YNL209W, strain ssb2, active compounds read low 0.986 | S. cerevisiae deletion strains, locus YNL233W, strain BNI4, active compounds read low 0.99 | S. cerevisiae deletion strains, locus YNL248C, strain rpa49, active compounds read low 0.982 | S. cerevisiae deletion strains, locus YNL271C, strain bni1, active compounds read low 0.959 | S. cerevisiae deletion strains, locus YNL298W, strain CLA4, active compounds read low 0.923 | S. cerevisiae deletion strains, locus YNL307C, strain MCK1, active compounds read low 0.989 | S. cerevisiae deletion strains, locus YNL322C, strain KRE1 (second series), active compounds read low 0.983 | S. cerevisiae deletion strains, locus YNL322C, strain KRE1, active compounds read low 0.982 | S. cerevisiae deletion strains, locus YNR049C, strain mso1, active compounds read low 0.994 | S. cerevisiae deletion strains, locus YNR052C, strain pop2, active compounds read low 0.956 | S. cerevisiae deletion strains, locus YOL006C, strain TOP1, active compounds read low 0.931 | S. cerevisiae deletion strains, locus YOL012C, strain htz1 1.62 | S. cerevisiae deletion strains, locus YOL147C, strain pex11, active compounds read low 0.98 | S. cerevisiae deletion strains, locus YOR001W, strain rrp6, active compounds read low 1.01 | S. cerevisiae deletion strains, locus YOR061W, strain CKA2, active compounds read low 0.957 | S. cerevisiae deletion strains, locus YOR069W, strain VPS5, active compounds read low 0.998 | S. cerevisiae deletion strains, locus YOR070C, strain gyp1, active compounds read low 0.992 | S. cerevisiae deletion strains, locus YOR080W, strain dia2, active compounds read low 0.994 | S. cerevisiae deletion strains, locus YOR083W, strain WHI5, active compounds read low 0.961 | S. cerevisiae deletion strains, locus YOR106W, strain vam3, active compounds read low 0.986 | S. cerevisiae deletion strains, locus YOR136W, strain idh2, active compounds read low 0.989 | S. cerevisiae deletion strains, locus YOR144C, strain elg1, active compounds read low 0.984 | S. cerevisiae deletion strains, locus YOR184W, strain ser1, active compounds read low 1.02 | S. cerevisiae deletion strains, locus YOR265W, strain rbl2, active compounds read low 0.993 | S. cerevisiae deletion strains, locus YOR270C, strain vph1, active compounds read low 0.958 | S. cerevisiae deletion strains, locus YOR290C, strain snf2, active compounds read low 0.914 | S. cerevisiae deletion strains, locus YOR316C, strain cot1, active compounds read low 0.968 | S. cerevisiae deletion strains, locus YPL051W, strain arl3, active compounds read low 0.984 | S. cerevisiae deletion strains, locus YPL055C, strain LGE1, active compounds read low 0.977 | S. cerevisiae deletion strains, locus YPL078C, strain atp4, active compounds read low 0.965 | S. cerevisiae deletion strains, locus YPL106C, strain sse1, active compounds read low 0.967 | S. cerevisiae deletion strains, locus YPL240C, strain hsp82, active compounds read low 0.993 | S. cerevisiae deletion strains, locus YPL256C, strain CLN2, active compounds read low 0.948 | S. cerevisiae deletion strains, locus YPR119W, strain clb2, active compounds read low 0.983 | S. cerevisiae deletion strains, locus YPR141C, strain kar3, active compounds read low 0.95 | S. cerevisiae deletion strains, locus YPR163C, strain tif3, active compounds read low 0.984 | S. cerevisiae deletion strains, locus YPR167C, strain met16, active compounds read low 0.978 | S. cerevisiae deletion strains, strain wtn01, active compounds read low 0.959 | S. cerevisiae strains, strain wild type, active compounds read low 0.989
active: S. cerevisiae deletion strains, locus YKL009W, strain mrt4, active compounds read low 0.834 | S. cerevisiae deletion strains, locus YNL250W, strain rad50, active compounds read low 0.834 | S. cerevisiae deletion strains, locus YOR231W, strain MKK1, active compounds read low 0.794 | S. cerevisiae deletion strains, locus YPL241C, strain CIN2, active compounds read low 1.08 [resistant]
